Screening results: PubChem BioAssay, National Center for Advancing Translational Sciences (NCATS)
HT1080 IDH1KD tx – qHTS for induction of synthetic lethality in tumor cells producing 2HG: qHTS for the HT-1080-IDH1KD cell line; hit rate 2% among 360,000; HT-1080 IDH1 knockdown viability, ATP luminescence, 48 h; Potency, µM (doses to about 46.1 µM), for the others: top-dose activity, negative = toxicity, most hits filed as cytotoxic;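 note: 0% = DMSO wells and -100% = cell-free medium wells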
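In this qHTS, HT-1080 cells depleted of IDH1 are exposed for 48 h at 37 °C to compound titrations. Toxicity is scored from CellTiter-Glo luminescence, with DMSO as full viability and medium alone as none.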
ATXN2 expr inh – Primary qHTS for Inhibitors of ATXN expression | HEK-293 ATXN2-luciferase reporter, luminescence, 24 h | Potency, µM (series often up to 57 µM), for the others: top-dose activity change, negative = inhibition, most hits filed as inhibitors | hit rate 0.72% among 360,000; note: % is set by controls: 0 for no effect and ±100 for the full control effect; nearly all actives have a fitted effect of over 55% in size
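qHTS (up to 57 uM final) was run with 24 h compound exposure of reporter cells at 37 °C. Each well was multiplexed: SteadyGlo luminescence measured ATXN2-luciferase expression after a fluorogenic Gly-Phe-AFC viability readout (25 uM final).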
KB-V1 cytotox – qHTS assay for MDR1-selective chemotherapeutics: Primary screen using the drug-selected MDR subline cells KB-V1. hit rate 3.4% among 400,000. AID 1347076, 2019. KB-V1 MDR cells viability, CellTiter-Glo, 72 h. Potency, µM (highest dose often 46.1 µM), hits mostly cytotoxic; note: % is set by controls: 0 for no effect and ±100 for the full control effect; nearly all actives have a fitted effect of over 60% in size
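Cytotoxicity via CellTiter-Glo luminescence after 72 h compound exposure at 37 degrees C. Cells: drug-selected KB-V1 line, DMEM phenol-red free plus 10% FBS. Compounds tested at multiple concentrations; normalized data fitted to concentration-effect curves.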
ATXN viability – Viability Counterscreen for Primary qHTS for Inhibitors of ATXN expression; S2 cells (HEK-293 line with an ATXN2-luciferase reporter) viability, CellTiter-Fluor protease fluorescence, 24 h; hit rate 0.49% among 400,000; Potency, µM (top dose mostly 56.7 µM), actives largely listed as cytotoxic; note: nearly all actives have a fitted effect of over 40% in size
HT1080-NT tox – qHTS for induction of synthetic lethality in tumor cells producing 2HG: qHTS for the HT-1080-NT fibrosarcoma cell line. HT-1080-NT fibrosarcoma viability, CellTiter-Glo ATP luminescence, 48 h. Potency, µM (doses to about 46.1 µM), without a hit: top-dose activity, negative = less viability, most hits filed as cytotoxic. hit rate 1.6% among 360,000;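 note: NT is the 2HG producing partner of a matched IDH1 knockdown line; 0% = DMSO-treated cells and -100% = media-only wells without cells; nearly all actives have a fitted effect of over 55% in size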
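Read-out is CellTiter-Glo luminescence after 10 minutes at room temperature, following 48 hours' compound treatment of HT-1080-NT cells (750 cells/well, RPMI, 5% FBS, 37 degrees C).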
KB-3-1 tox – qHTS assay for MDR1-selective chemotherapeutics: Primary screen using the parental adenocarcinoma cell KB-3-1 | KB-3-1 viability, CellTiter-Glo ATP luminescence, 72 h | Potency, µM (highest dose often 46.1 µM), actives largely listed as cytotoxic | hit rate 1.4% among 400,000 | AID 1347075, 2019; note: % is set by controls: 0 for no effect and ±100 for the full control effect; nearly all actives have a fitted effect of over 60% in size
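Parental KB-3-1 viability, qHTS format: 72 h compound exposure, 37 °C; CellTiter-Glo; media-only wells and DMSO plates as controls; concentration-effect fits on corrected data.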
Active calls of the source: *; i = inactive; u = inconclusive; x = no result given; ! = not confirmed by another sample; [ ] = dose if it differs, or a comment. In the library only some 6.2% were active in any assay of this set; here they are far more common. Calls come from the whole dose curve; as a rule, active = well fitted curve in the direction sought with a large enough effect; inconclusive = small, poorly fitted or top-dose-only effect, or another doubt; inactive = no such curve, though single readings can be large; an effect the other way counts as inactive or inconclusive. Potency is the fitted concentration of half-maximal effect.

SMILES	HT1080 IDH1KD tx	ATXN2 expr inh	KB-V1 cytotox	ATXN viability	HT1080-NT tox	KB-3-1 tox
C1=C(c2ccc3c(c2)CN(Cc2cccn2-c2ncccn2)CCO3)Cc2ccccc21	x	x	x	i	x	x
O=C1CCCC2=C1C(c1ccc(O)c(O)c1)Nc1ccc3ccccc3c12 (centres undefined)	u	20.2%	u	i	u	i
N=c1n(CCN2CCCCC2)c2ccccc2n1CC(O)COc1ccccc1 (centres undefined)	u	u	i	25.1µM*!	14.6µM*	u
CCOC(=O)C(C)(C)N(Cc1cccc(C)c1)S(=O)(=O)c1cccc([N+](=O)[O-])c1	-7.9%	-23.4%	7.31µM*	i	-0.6%	16.4µM*
Cc1cc(=O)[nH]c(N/N=C/c2cccc(Br)c2)n1	0.3%	28.5%	i	i	0.4%	i
Cc1ccc(NC(=S)N/N=C2/CCCCc3ccccc32)cc1	-28.6%	20.0%	i	i	-21.3%	i
CCOc1ccc(OCC(=O)Nc2nnc3n2CCS3)cc1	x	2.0%	i	i	x	i
Cc1nc2cc(NC(=O)[C@@H]3C[C@@H](Sc4ccccn4)CN3Cc3ccccc3)ccc2s1	x	x	x	i	x	x
CC(C)c1nc(C(=O)N2CCOc3ccc(CN4CCN(c5ccccn5)CC4)cc3C2)cs1	x	x	x	i	x	x
O=C1OCC2=C1C(c1ccc(F)cc1)c1cc3c(cc1N2)OCCO3 (centres undefined)	0.184µM*	-3.9%	0.0326µM*	i	0.184µM*	0.164µM*
CCC(=O)N1CCc2cc(Br)cc(S(=O)(=O)Nc3ccccc3C(=O)OC)c21	x	14.4%	i	i	x	i
CCOc1ccccc1C1CC(=O)Nc2cc3c(cc21)OCO3 (centres undefined)	9.1%	x	i	x	16.5%	i
O=C(C[n+]1cccc(Br)c1)c1ccc(Br)cc1	x	x	i	x	x	i
CCS(=O)(=O)Nc1ccc(C2=NN(C(=S)Nc3ccccc3)C(c3ccco3)C2)cc1 (centres undefined)	u	23.2%	13µM*	u	-23.7%	i
COc1ccc(C2=Nc3ccccc3N(C(=O)c3ccc4c(c3)OCO4)C2C(=O)NCc2ccccc2)cc1 (centres undefined)	u	x	u	x	-41.0%	4.61µM*
COc1ccc(C2(C)NC(=O)N(CC(=O)c3cc(C)n(C4CC4)c3C)C2=O)cc1OC (centres undefined)	2.4%	-7.5%	23.1µM*	u	5.4%	u
CCOc1ccccc1N(CC(=O)Nc1ccc(OC)c(Cl)c1)S(=O)(=O)c1ccccc1	x	-10.1%	u	i	x	u
CC(C)C(=O)N1CCN(c2ccc(NC(=O)c3ccc([N+](=O)[O-])o3)cc2)CC1	7.31µM*	15.0%	u	i	11.6µM*	u
CCOc1ccc(-c2nn(-c3ccccc3)cc2C2NC(=O)NC(C)=C2C(=O)OC(C)C)cc1C (centres undefined)	x	-36.2%	i	i	x	i
COc1ccc2nc(Nc3nc(CSc4nc5ccccc5[nH]4)cc(=O)[nH]3)nc(C)c2c1	u	0.2%	u	i	u	u
Cn1nnnc1Sc1ncnc2scc(-c3ccc(F)cc3)c12	20.6µM*	u	u	u	u	8.2µM*!
COc1cccc(C2C3=C(CC(C)(C)CC3=O)Nc3cc4c(cc32)OCO4)c1 (centres undefined)	-4.4%	-6.6%	u	u	-4.4%	i
COc1ccc(SC[C@H](C)CN2CC[C@H](NC(=O)OCc3ccccc3)CCC2=O)cc1	-14.9%	-25.3%	11.6µM*!	i	-0.7%	14.6µM*!
COc1cc(-c2cc(NC=O)c3ncc(-c4ccc(C(C)=O)cc4)n3c2)ccc1O	18.4µM*	-4.9%	i	i	u	u
COc1cc(C(=O)NC(=S)Nc2ccc([N+](=O)[O-])cc2C)cc(OC)c1OC	-9.0%	0.0%	2.06µM*	i	-26.2%	i
SMILES	HT1080 IDH1KD tx	ATXN2 expr inh	KB-V1 cytotox	ATXN viability	HT1080-NT tox	KB-3-1 tox
Cc1ccc(C)c(N2CCN(CCCNC(=O)Cn3c(-c4cccs4)cc4ccccc43)CC2)c1	x	25.1µM*	i	u	x	i
Cc1ccc(C2=NN(C(=S)Nc3ccccc3)C(c3ccco3)C2)cc1 (centres undefined)	-22.6%	100.4%	i	i	-3.8%	i
CN(C)c1ccc2c(c1)OC(N)=C(C#N)C2c1cccc(F)c1 (centres undefined)	0.224µM*	u	u	i	0.178µM*	u
O=C(N[C@H]1CCC(=O)N([C@H](CSc2ccccc2)Cc2ccccc2)CC1)OCc1ccccc1	-11.5%	-19.7%	18.4µM*!	u	-9.2%	u
COc1ccccc1CNC(=O)CCn1c(=O)c2ccccc2n(CC(=O)Nc2cc(Cl)ccc2C)c1=O	x	5.2%	i	i	x	i
COc1cc(N)ccc1Nc1c2ccccc2nc2ccccc12	23.1µM*	u	i	x	u	i
Cc1[nH]c2ccccc2c1/C=N/Nc1ccc([N+](=O)[O-])cc1	u	6.9%	i	x	9.2µM*	i
CN(C)c1ccc(-c2cc(O)c3ncccc3c2)cc1	x	u	i	i	x	i
CN(C(=S)Oc1ccc(C(=O)Nc2ccccc2)cc1)c1ccccc1	-23.6%	-6.2%	2.91µM*	i	-17.6%	u
CCOc1ccccc1NC(=O)C1CCN(S(=O)(=O)c2ccccc2)CC1	x	-3.2%	u	i	x	i
COc1cc(/C=C/c2ccc3cccc(O)c3n2)cc(Br)c1OC	u	-37.9%	u	u	u	14.6µM*
COc1ccc(NC(C)=O)cc1NS(=O)(=O)c1ccc2c(c1)OCCO2	-6.0%	1.2%	i	i	-1.8%	u
NC(=O)CSc1nc2cc([N+](=O)[O-])ccc2n1-c1cccc(C(F)(F)F)c1	0.8%	-7.8%	6.51µM*	u	2.3%	i
O=C(CSc1cn(CCNC(=O)c2c(F)cccc2F)c2ccccc12)Nc1ccccc1F	x	-21.6%	u	u	x	i
CC(=O)c1ccc(N=Nc2ccc(C)cc2)cc1	6.2%	-38.1%	i	i	12.2%	i
